Here are results for seven compounds from PubChem BioAssay.

Molecules are shown by their SMILES.

The nature of the assay: adipocyte viability effects, profiling panel, cell-based, 3T3-L1 adipocytes, calcein-AM fluorescence, 48 h, basal (AID 1163). Further: test concentration not given here. The conditions noted are these: 3T3-L1 adipocytes viability, higher = more signal.
With `CC(C)N1C(=O)c2ccccc2[C@](C)(C(=O)NCCN2CCOCC2)[C@@H]1c1ccc(CO)cc1`, the z-score is -0.748.
Under `CCCC=C(CCC)[C@@H](NC(=O)c1cccs1)c1ccc(C(F)(F)F)cc1` stands 0.203.
Under `C[N+](C)(C)CCCCNC(=O)[C@@H]1C[C@@H]2C(=O)N[C@@H](Cc3ccccc3)C(=O)N2[C@@H]1c1cccc(OCCO)c1` stands -0.764; under `Cc1ccc(S[C@]2(C(=O)NC3CC3)CC(=O)N(Cc3ccccc3)[C@@H]2c2ccc(CO)cc2I)cc1`, 0.388; under `CCOC(=O)C1=C[C@@H](C(C)(C)C)N(S(=O)(=O)c2ccc(C)cc2)[C@H]1c1ccc(F)cc1`, 0.131.
Under `COc1ccc(C(O)C2C=CC3C(=O)N(Cc4ccccc4)C(=O)C3N2n2cnnc2)cc1OCc1ccccc1` (configuration not stated) stands 0.534; under `CC1CC/C=C\[C@H]2OC34C=CCN(C(C)(C)C)C(=O)[C@H]3N(CCO)C(=O)[C@@H]4C2C(=O)O1` (some centres not stated), 1.09.
